Records with an inconclusive call do not appear. Calls of active or inactive are those of the source. How the source made its calls: active means hit-call score of the fitted dose curve at least 0.9, where 1 is the maximum; inconclusive means response in the unintended direction; inactive means score below 0.9.

Chain of human Vitamin D Receptor (VDR), VDR (gene 7421) (P11473 whole entry, looked up, the tested form may be a part): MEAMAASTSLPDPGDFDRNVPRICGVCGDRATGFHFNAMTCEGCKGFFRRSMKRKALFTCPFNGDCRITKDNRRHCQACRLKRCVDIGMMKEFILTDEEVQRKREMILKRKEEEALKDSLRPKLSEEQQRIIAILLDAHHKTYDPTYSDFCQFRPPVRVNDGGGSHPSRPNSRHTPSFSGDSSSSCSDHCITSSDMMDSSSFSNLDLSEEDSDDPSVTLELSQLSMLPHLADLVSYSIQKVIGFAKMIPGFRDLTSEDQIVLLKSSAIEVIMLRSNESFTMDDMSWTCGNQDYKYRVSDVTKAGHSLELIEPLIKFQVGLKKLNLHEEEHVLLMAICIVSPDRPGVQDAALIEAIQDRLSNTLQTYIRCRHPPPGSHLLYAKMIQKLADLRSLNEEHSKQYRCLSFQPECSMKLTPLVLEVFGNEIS

This test has as its target human Vitamin D Receptor (VDR), VDR (gene 7421) (UniProt P11473). The test can be described thus: ATG_VDR_TRANS: Attagene TRANS-FACTORIAL HepG2 Assay for human Vitamin D Receptor (VDR) (AID 2283022). The procedure, abridged: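 Steps: transfect HepG2 with GAL4-UAS-driven reporter constructs; dose compounds 24 h; isolate RNA, reverse-transcribe, PCR-amplify with 6-FAM-labelled primer extension and HpaI digestion; quantify fragments by capillary electrophoresis relative to DMSO.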
Turning to `OCc1cccc(Oc2ccccc2)c1`, the result was inactive.
Turning to `C#CC(C)N(C)C(=O)Nc1ccc(Cl)cc1` (stereo not given), the molecule was classed as inactive.
Take `O=C(O)c1cc(C(=O)O)cc([N+](=O)[O-])c1`: the outcome was inactive.
With `Cc1cc(S(=O)(=O)O)ccc1N=Nc1c(O)ccc2ccccc12` the entry was “inactive”; with `N[C@@H](Cc1cc(I)c(Oc2cc(I)c(O)c(I)c2)c(I)c1)C(=O)O`, “inactive”.
With `COC(=O)c1ccc(C)cc1C1=NC(C)(C(C)C)C(=O)N1` (stereo not given) (tested in a mixture with another compound) the entry was “inactive”; with `C=CCOC(=O)CCCCCC`, “inactive”.
With `C[C@H]1O[C@@H](O[C@H]2[C@@H](O)C[C@H](O[C@H]3[C@@H](O)C[C@H](O[C@H]4CC[C@@]5(C)[C@H](CC[C@@H]6[C@@H]5C[C@@H](O)[C@]5(C)[C@@H](C7=CC(=O)OC7)CC[C@]65O)C4)O[C@@H]3C)O[C@@H]2C)C[C@H](O)[C@@H]1O` the entry was “inactive”.
In the case of `CC(C)CC(C)CC(O)CC(C)C` (stereo not given), the molecule was classed as inactive.
For the molecule `CCCOCCO`, the outcome was inactive.
On to `CC1C2CC(CC2C2CCCC(O)C2)C1(C)C` (stereo not given), for which the outcome was inactive.
Regarding `C#CC(C)(O)CC(C)C` (stereo not given), the call was inactive.
In the case of `COc1ccc(N)c([N+](=O)[O-])c1`, the molecule was classed as inactive.
Take `CC(C)c1ccccc1O`: the call was inactive.
With `C=Cc1ccc(C)cc1` the entry was “inactive”.
Turning to `Cc1ccc2c(c1)C(=O)OC2=O`, the molecule was called inactive.
As for `CCCCCCCC(=O)OCCCCCC`, the outcome was inactive.
For the molecule `CCCC(O)C(O)CO` (stereo not given), the outcome was inactive.
To `C=C1C[C@]23C[C@@]1(O)CC[C@H]2[C@@]12C=C[C@H](O)[C@@](C)(C(=O)O1)[C@H]2[C@@H]3C(=O)O` belongs “inactive”; to `C=C(C)[C@@H]1CC=C(C)C(=O)C1`, “inactive”; to `CCCC1O[C@@H]2C[C@H]3[C@@H]4CCC5=CC(=O)C=C[C@]5(C)[C@H]4[C@@H](O)C[C@]3(C)[C@]2(C(=O)CO)O1` (stereo not given in full), “inactive”.
To `CCOC(=O)[C@@H](C)Oc1ccc(Oc2nc3ccc(Cl)cc3o2)cc1` belongs “inactive”; to `OCCOCCN1CCN(C2=Nc3ccccc3Sc3ccccc32)CC1`, “inactive”.
To `CCCCCCCCCCCCN1CCCCCC1=O` belongs “inactive”.
With `OC[C@H]1O[C@@H](Oc2ccc(O)cc2)[C@H](O)[C@@H](O)[C@@H]1O`, the molecule was called inactive.
To `C=CCCC(=O)/C=C/C1C(C)=CCCC1(C)C` (stereo not given) belongs “inactive”; to `CCc1cc(C(C)(C)C)c(O)c(C(C)(C)C)c1`, “inactive”.
Take `CC(=O)C(C)O` (stereo not given): the call was inactive.
For `CCCCCCCCN1CCCC1=O`, the call was inactive.
Regarding `CC(=O)O[C@H]1C[C@@H]2CC[C@@]1(C)C2(C)C`, the molecule was called inactive.
With `C=C(CC(=O)O)C(=O)O` the entry was “inactive”; with `CC(C)NCC(O)COc1ccc(CC(N)=O)cc1` (stereo not given), “inactive”; with `CC(C)(C)C1=CC(=O)C(C(C)(C)C)=CC1=O`, “inactive”.
To `Brc1ccc(Br)c(Br)c1` belongs “inactive”; to `CCCCCCC(C)Nc1ccc(Nc2ccccc2)cc1` (stereo not given), “inactive”; to `O=C1OC(=O)c2c(Br)c(Br)c(Br)c(Br)c21`, “inactive”.
`O=Cc1ccccc1S(=O)(=O)O`: the outcome was inactive.
To `CCNCCO` belongs “inactive”; to `CS(=O)(=O)c1ccc(Cl)cc1`, “inactive”; to `O=CCc1ccccc1`, “inactive”.
